p53 reactivation = re-activators of mutant p53. 320,000 compounds, 0.063% hits. Potency, µM (top dose mostly 92.2 µM), actives largely listed as activators. H1299 p53-A138V BP100-luciferase reporter, luminescence, 24 h; note: nearly all actives have a fitted effect of over 45% in size
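p53-null H1299 cells stably carrying temperature-sensitive p53-A138V and a BP100-luciferase reporter were pinned with compounds (4-point, 1:5 series) and held 24 hrs at 37 deg C. Luminescence was read 10 min after detection reagent.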
SW480 rerep = inducers of DNA re-replication in SW480 colon cancer cells; SW480 DNA re-replication, Hoechst DNA content imaging, 48 h; Potency, µM (top dose mostly 46.1 µM), usual class: activators; 340,000 compounds, 1.8% hits; note: nearly all actives have a fitted effect of over 55% in size
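Treated cells incubate 48 hr (37 C, 5% CO2), are stained 40 min with Hoechst, and nuclear fluorescence is enumerated; a rise in nuclei with high DNA signal marks re-replication.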
ELG1 genotoxic = genotoxicity induction in ELG1-luciferase HEK293T cells; HEK293T ELG1-luciferase reporter, luminescence, 16 h; Potency, µM (titrated, usually from 46 µM), actives largely listed as activators; 330,000 compounds, 1.3% hits; AID 504466; note: nearly all actives have a fitted effect of over 60% in size
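Luminescence read-out: rising ELG1-luciferase signal, reflecting elevated ELG1 protein under genetic stress, flags genotoxic compounds. Cells were treated for 16 hr at 37 °C before ONE-Glo detection.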
MCF10A rerep = inducers of DNA re-replication in MCF 10A breast cells. MCF 10A DNA re-replication, Hoechst nuclear intensity, 48 h. Potency, µM (titrated, usually from 46.1 µM), actives largely listed as activators. 350,000 compounds, 2.9% hits; note: nearly all actives have a fitted effect of over 50% in size
ELG1 DNA repair = inhibitors of ELG1-dependent DNA repair in HEK293T cells. Potency, µM (top dose mostly 46.1 µM), usual class: inhibitors. HEK293T ELG1-luciferase reporter, luminescence, 16 h; DNA damage induced by 5-fluorouridine. 330,000 compounds, 2.3% hits; note: nearly all actives have a fitted effect of over 55% in size
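Cells (2,000 per well) received 5-fluorouridine plus test compound or DMSO and were incubated 16 hr at 37 °C, 5% CO2. Luciferase activity was read by luminescence 30 min after ONE-Glo addition; signal suppression marked inhibition of damage-induced ELG1 function.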
A-T KAP1 phos = candidate therapy for ataxia-telangiectasia | F2112 A-T fibroblasts, KAP-1 phosphorylation AlphaLISA; neocarzinostatin DNA damage 30 min before lysis | Potency, µM (highest dose often 57.5 µM), usual class: activators | 320,000 compounds, 0.19% hits; note: nearly all actives have a fitted effect of over 45% in size
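hTERT-immortalized A-T patient fibroblasts (F2112), 500 cells/well in OPTI-MEM, 1% FBS, got compounds for 60 min, then NCS for 30 min at 37C. Lysates were then assayed for phospho-KAP-1 by AlphaLISA (anti-pKAP1 donor, anti-KAP1 acceptor beads), 6 hr at 25C.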
Hits are given with their value; i = inactive; ? = inconclusive; nt = no result given. A selection: hits, their analogues and other compounds. The true share with any hit is near 7.1%. Calls come from the whole dose curve; as a rule, active = well fitted curve in the direction sought with a large enough effect; inconclusive = small, poorly fitted or top-dose-only effect, or another doubt; inactive = no such curve, though single readings can be large; an effect the other way counts as inactive or inconclusive.

SMILES	p53 reactivation	SW480 rerep	ELG1 genotoxic	MCF10A rerep	ELG1 DNA repair	A-T KAP1 phos
O=C1CC(NS(=O)(=O)c2cccs2)CN1c1ccc(Cl)cc1 (configuration not stated)	i	i	i	i	i	i
Cn1cncc1C#Cc1c(C=O)n(C)c2ccccc12	i	i	i	?	i	i
Cc1ccc(S(=O)(=O)CCC(=O)c2ccc(F)cc2)cc1	i	?	i	4.61µM	i	i
Cc1cccc(C(=O)OCCN2CCOCC2)c1	i	i	i	?	?	i
COc1ccc2c(c1)c(=O)oc1cc(OCC(=O)NC3CCCCC3)ccc12	i	i	i	10µM	i	i
Cc1cc2oc3cc(NCCC4CCCN4C)ccc3c(=O)c2cc1C (configuration not stated)	nt	?	nt	16.4µM	nt	nt
CCOC(=O)C1(C)NC(c2cccs2)C2C(=O)N(c3ccc(OC)cc3)C(=O)C21 (configuration not stated)	i	?	i	18µM	i	i
O=C(COC(=O)c1ccc(Cl)nc1)NCCc1ccccc1	i	i	i	i	i	i
Cc1cccc(NC(=O)c2onc3c2CCCC3)n1	?	i	0.92µM	i	?	i
Cc1cccc(C(=O)NC(=S)NNC(=O)c2cccs2)c1	?	nt	i	i	21µM	i
O=C(O)C1CCN(C(=O)CSc2nc3ccccc3s2)CC1	i	i	i	i	i	i
Cc1ccc2nc(-c3ccc(-c4ccccn4)s3)cn2c1	?	i	1.64µM	i	?	i
Clc1ccc(Nc2nc(NCCN3CCOCC3)nc(N3CCOCC3)n2)cc1	i	9.2µM	i	?	?	i
Oc1c(Br)cc(Br)cc1CNc1ccc(F)cc1	i	i	i	?	i	i
O=C(NCCNC(=O)c1ccc(Cl)cc1Cl)c1cnccn1	i	i	i	i	i	i
Cc1nn(Cc2ccccc2Cl)c2sc(C(=O)NC(C)(C)C)cc12	i	?	i	?	i	i
O=C(N/N=C/C1CC=CCC1)c1ccc(O)cc1O (configuration not stated)	i	i	i	i	i	i
C/C(=N\NC(=O)C1(C)CC1(Br)Br)c1ccc(NC(=O)C2CCC2)cc1 (configuration not stated)	i	i	i	?	6.5µM	i
Nc1nc2ccccc2n1C(=O)CCc1ccccc1	i	?	2.31µM	?	?	i
C(=C\c1nc(N2CCCCCC2)c2ccccc2n1)/c1ccccc1	?	?	i	21µM	i	i
C=C1/C(=C\C=C2/CCC[C@]3(C)[C@@H]([C@H](C)CCCC(C)(C)O)CC[C@@H]23)C[C@@H](O)C[C@@H]1O	nt	i	nt	21µM	nt	nt
Cc1ccc(NC(=O)COc2coc(CN3CCc4ccccc43)cc2=O)cc1Cl	i	i	i	?	i	i
COc1ccc(-c2noc(N3CCC(C(=O)Nc4ccccc4OC)CC3)n2)cc1	i	i	i	i	23µM	i
CC(CC(=O)Nc1cccnc1)c1ccccc1 (configuration not stated)	i	i	i	12µM	i	i
CCOP(=O)(OCC)C(NC(=O)Nc1cccc(Cl)c1)c1ccccc1 (configuration not stated)	i	i	i	?	i	i
COc1cccc(NC(=O)c2ccnc(N3CCC(C(=O)NCc4cc(OC)ccc4OC)CC3)c2)c1	i	i	i	i	?	i
COc1ccccc1C(=O)N/C(=C\c1cn(C)c2ccccc12)C(=O)NCCCn1ccnc1	i	i	i	i	i	i

Screening data as filed in PubChem BioAssay.
